A short description of assay [1]: yeast TOR pathway RPL19A-GFP modulators, primary screen, cell-based, S. cerevisiae, multiplex flow cytometry (AID 1862; in the data active = percent of DMSO control GFP below about 86%;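 also: lower values mimic rapamycin by blocking the RPL19A rise seen in DMSO cells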). The conditions noted are these: S. cerevisiae RPL19A-GFP strain, flow cytometry fluorescence, 3 h; at 10 µM; stronger effect = lower value. On the technique in general: In flow cytometry, cells or beads pass a laser one at a time.
Assay [2] in a line: modulators of MEP2-GFP levels in yeast, primary screen, S. cerevisiae, multiplex flow cytometry (AID 1867;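 active = GFP response, as percent of the DMSO control, above the screen-wide mean plus 3 SD, about 139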;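 also: median GFP channel fluorescence of barcode-gated MEP2-GFP cells measured by flow cytometry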). Conditions: S. cerevisiae MEP2-GFP strain, 3 h, at 10 µM, stronger effect = higher value, 100% means same as DMSO wells.
The nature of assay [3]: modulators of CIT2-GFP expression in yeast, primary screen, S. cerevisiae, GFP fusion, multiplex flow cytometry (AID 1870;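 active = percent response above a set limit, the screen-wide mean plus 3 SD, cut at about 130% in these data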;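 also: barcoded CIT2-GFP strain pooled with four other GFP strains with rapamycin as positive control; median GFP fluorescence per well over plate mean of DMSO wells so 100% = DMSO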). The conditions noted are these: 3 h, at 10 µM, stronger effect = higher value.
A short description of assay [4]: modulators of LAP4-GFP expression in yeast, primary screen, S. cerevisiae, multiplex flow cytometry (AID 1873;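 active = GFP signal, as percent of the solvent control, above the screen mean plus 3 SD, about 149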). Conditions: 3 h, at 10 µM, stronger effect = higher value.
Assay [5] in a line: modulators of AGP1-GFP expression in yeast TOR pathway, primary screen, cell-based, multiplex flow cytometry, S. cerevisiae (AID 1887;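 active = GFP signal above the screen-wide mean plus 3 SD, that is over about 124.5% of the solvent control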;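 also: AGP1-GFP fusion strain of S. cerevisiae within a five-strain barcoded multiplex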). Conditions: 3 h, at 10 µM, stronger effect = higher value.
Assay [6] in a line: RPL19A-GFP modulators, yeast TOR pathway, confirmation, cell-based, S. cerevisiae, flow cytometry, cherry picks, mother/daughter gates (AID 2270;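 active = GFP response below 50% of the DMSO control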). Conditions: S. cerevisiae RPL19A-GFP strain, 3 h, at 10 µM, stronger effect = lower value, 100 = same GFP as DMSO wells.
Assay [7] in a line: LAP4-GFP expression modulators in yeast, confirmation, cell-based, cherry picks, flow cytometry, mother/daughter gates (AID 2271;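 active = GFP response above 150% of the DMSO control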;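 also: ratio of sample to DMSO plate mean so 100% equals DMSO level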). The conditions noted are these: S. cerevisiae LAP4-GFP strain, 3 h, at 10 µM, stronger effect = higher value, 100 means same as DMSO control.
Assay [8] in a line: modulators of MEP2-GFP levels in yeast, confirmation, S. cerevisiae, flow cytometry GFP, cherry picks (AID 2272;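 active = GFP response above 150% of the DMSO control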;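 also: ratio of well signal to plate DMSO mean so 100% equals DMSO level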). Conditions: S. cerevisiae MEP2-GFP strain, 3 h, at 10 µM, stronger effect = higher value.
A short description of assay [9]: modulators of CIT2-GFP expression in yeast, confirmation, S. cerevisiae, GFP fusion, cherry picks, mother/daughter gates (AID 2274;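 active = GFP response above 150% of the DMSO level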). Conditions: S. cerevisiae CIT2-GFP strain, flow cytometry, 3 h, at 10 µM, stronger effect = higher value.
Assay [10] is described as follows: inhibitors of CD8+ T cell-vesicle binding, pilot screen, LFA-1/ICAM-1 modulator project, MLPCN validation set, flow cytometry (AID 2523;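 active = response below a set limit, under 55% cells CD8-positive and vesicle-bound, and CD8 cells' 90th-percentile brightness under 279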;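 as to vesicle binding response: mean PE anti-B7-1 fluorescence of CD8+ cells relative to row control; 100% = QL9-loaded vesicles with DMSO vehicle in the same plate row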). Conditions: 2C mouse CD8+ T cells, at 7 µM, stronger effect = lower value; double positive events: measured here: CD8+/vesicle+ event percentage.
For assay [11], the target named is Regulator of G-protein signaling 16 (Homo sapiens) (UniProt O15492). As to the kind of experiment: modulators of RGS–Galpha-o binding, primary screen, biochemical, multiplexed beads, flow cytometry, RGS4/7/8/16/19 (AID 1504).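 Also: fluorescently labeled Galpha-o bound to GDP with aluminium fluoride binding biotinylated RGS beads.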 The conditions noted are these: multiplexed bead flow cytometry, measured here: RGS16 interaction, at 10 µM.
In assay [12] the target is Regulator of G-protein signaling 19 (Homo sapiens) (UniProt P49795). Described as above. The conditions noted are these: multiplexed bead flow cytometry, measured here: RGS19 interaction, at 10 µM.
Assay [13] addresses Regulator of G-protein signaling 7 (Homo sapiens) (UniProt P49802). The description is as above. The conditions noted are these: multiplexed bead flow cytometry, measured here: RGS7 interaction, at 10 µM.
The target of assay [14] is Regulator of G-protein signaling 8 (Homo sapiens) (UniProt P57771). The assay is described as above. Conditions: multiplexed bead flow cytometry, measured here: RGS8 interaction, at 10 µM.
Assay [15] in a line: disruption of biotin probe capture by avidin, counter-screen for RGS protein interaction modulators, biochemical, flow cytometry, bead-based (AID 1783;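 active = inhibition above 50%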;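 also: median green fluorescence of gated singlet beads compared with DMSO control wells; 0% = DMSO wells and 100% = complete loss of bead fluorescence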). The conditions noted are these: streptavidin beads, fluorescein-biotin binding; at 10 µM, stronger effect = higher value.
Assay [16] has as its target Guanine nucleotide-binding protein G(o) subunit alpha (Homo sapiens) (UniProt P09471). As to the kind of experiment: RGS8-Galphao binding modulators, confirmation, biochemical, multiplexed bead flow cytometry, single concentration (AID 1836; in the data active = binding response below about 72% or above about 130%; inactive = in between;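 also: Galphao activated as GDP AlF4 complex before binding bead RGS8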). The conditions noted are these: bead-based flow cytometry RGS8-Galphao binding, fluorescence; at 10 µM; actives lie on both sides.

Assay [17] has the same target. As to the kind of experiment: RGS7-Galphao binding modulators, confirmation, biochemical, multiplexed bead flow cytometry, single concentration (AID 1837; in the data active = response below about 75% or above about 130%; inactive = in between;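 also: fluorescent Galphao activated with GDP and aluminum fluoride binding bead-coupled RGS7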). Conditions: bead-based flow cytometry RGS7-Galphao binding; at 10 µM; actives lie on both sides.
In assay [18] the target is Regulator of G-protein signaling 16 (Homo sapiens) + Guanine nucleotide-binding protein G(o) subunit alpha (Homo sapiens) (UniProt O15492+P09471). As to the kind of experiment: modulators of RGS16-Galphao protein binding, confirmation, biochemical, single concentration, multiplexed bead flow cytometry (AID 1838; in the data active = response below about 74% or above about 130%; inactive = in between;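 also: Galphao activated as the GDP aluminium fluoride complex binding bead-coupled RGS16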). Conditions: bead-based flow cytometry, at 10 µM, actives lie on both sides.
Sequence of Regulator of G-protein signaling 16 (Homo sapiens) + Guanine nucleotide-binding protein G(o) subunit alpha (Homo sapiens) (O15492 whole entry, looked up): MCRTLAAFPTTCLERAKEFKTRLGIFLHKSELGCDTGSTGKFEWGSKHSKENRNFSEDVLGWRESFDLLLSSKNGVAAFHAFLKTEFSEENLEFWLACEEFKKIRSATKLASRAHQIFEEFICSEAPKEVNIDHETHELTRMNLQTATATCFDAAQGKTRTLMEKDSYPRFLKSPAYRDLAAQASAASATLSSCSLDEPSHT
Sequence of Regulator of G-protein signaling 16 (Homo sapiens) + Guanine nucleotide-binding protein G(o) subunit alpha (Homo sapiens) (P09471 whole entry, looked up): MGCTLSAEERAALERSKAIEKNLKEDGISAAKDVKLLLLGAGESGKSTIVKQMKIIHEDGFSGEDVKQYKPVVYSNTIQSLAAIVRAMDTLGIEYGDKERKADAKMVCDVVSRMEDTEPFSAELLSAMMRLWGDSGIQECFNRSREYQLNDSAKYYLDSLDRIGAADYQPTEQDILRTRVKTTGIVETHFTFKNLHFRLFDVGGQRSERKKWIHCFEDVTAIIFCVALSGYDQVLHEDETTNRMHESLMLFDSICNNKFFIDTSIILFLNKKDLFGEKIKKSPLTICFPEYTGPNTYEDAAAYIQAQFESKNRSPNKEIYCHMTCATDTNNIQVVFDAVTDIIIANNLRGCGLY

The target of assay [19] is Guanine nucleotide-binding protein G(o) subunit alpha (Homo sapiens) (UniProt P09471). As to the kind of experiment: modulators of RGS4-Galphao protein binding, confirmation, biochemical, single concentration, multiplexed bead flow cytometry (AID 1840). Conditions: at 10 µM, actives lie on both sides.
Sequence of Guanine nucleotide-binding protein G(o) subunit alpha (Homo sapiens) (P09471 whole entry, looked up): as above
Assay [20] addresses Guanine nucleotide-binding protein G(o) subunit alpha (Homo sapiens) + Regulator of G-protein signaling 19 (Homo sapiens) (UniProt P09471+P49795). As to the kind of experiment: regulators of RGS19-Galphao binding, confirmation, biochemical, single point, multiplexed bead flow cytometry (AID 1841; in the data active = response below about 50% or above about 160%; inactive = in between;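 also: 100% = no compound control and 0% = blank background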). The conditions noted are these: bead-based flow cytometry RGS19-Galphao binding; at 10 µM; actives lie on both sides.

[21] abbreviates: measured here: daughter cell gate.
Setting [22] is: measured here: mother cell gate.
The mark [23] stands for this setting: measured here: daughter cell gate response.
Where [24] appears, read: measured here: mother cell gate response.

Results filed as inconclusive are left out. This is one part of the list. The source made the active and inactive calls. Rule as the data show it, unless noted: active = binding response below about 74% or above about 130%; inactive = in between.

Sequence of Guanine nucleotide-binding protein G(o) subunit alpha (Homo sapiens) + Regulator of G-protein signaling 19 (Homo sapiens) (P09471 whole entry, looked up): as above
Sequence of Guanine nucleotide-binding protein G(o) subunit alpha (Homo sapiens) + Regulator of G-protein signaling 19 (Homo sapiens) (P49795 whole entry, looked up): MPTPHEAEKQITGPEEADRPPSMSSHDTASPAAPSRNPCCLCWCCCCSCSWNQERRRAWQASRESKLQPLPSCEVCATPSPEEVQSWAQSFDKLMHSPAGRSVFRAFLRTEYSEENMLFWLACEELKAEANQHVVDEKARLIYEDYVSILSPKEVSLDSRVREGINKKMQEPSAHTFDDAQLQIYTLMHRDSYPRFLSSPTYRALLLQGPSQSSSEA

On to `OC(CCN1CCCCC1)(c1ccccc1)c1ccccc1`, for which, in assay [1], the percent of DMSO control GFP is 92.8% (inactive). The GFP response vs DMSO in assay [2] was 126% (inactive); in assay [4] it was 86.9% (inactive); in assay [6], 100% (inactive); in [6] (setting [21]), 99%; in assay [6] (setting [22]), 102%; in [8] it was 100% (inactive). Besides, in [3], the percent response of DMSO control was 128% (active). Further, the GFP response, % of DMSO is 91.9% (inactive) in assay [5], 96.5% (inactive) in assay [9], 96.5% in assay [9] (setting [21]) and 85.8% in assay [9] (setting [22]). Moreover, the GFP response relative to DMSO in assay [7] is 95% (inactive); in assay [7] (setting [23]), 97.2%; in assay [7] (setting [24]), 95.2%. For the same compound, the double positive events in assay [10] turned out to be 62.7%. In addition, the vesicle binding response in [10] is 152% (inactive).

A word on the inhibition: it is the relative decrease from the control value, in per cent. Take `O=C(NCc1ccc(F)cc1)C1CCC(CNc2c(N3CCOCC3)c(=O)c2=O)CC1` (configuration not stated): the RGS16–Galpha-o binding response in [11] is 3.97%. Also, the RGS19–Galpha-o binding response in assay [12] came out at 357%. Further, the RGS7–Galpha-o binding response in assay [13] is -657%. The same compound returned an RGS8–Galpha-o binding response in assay [14] of 8.33%. The inhibition in assay [15] was 0% (inactive). For the same compound, the binding response (% of control) in assay [16] and in assay [19] was 101% (inactive) throughout. Further, the figures for the response (percent of control binding) in assay [17] and in [20] were 100% (inactive) and 98.1% (inactive), respectively. Further, in assay [18], the response (% of control binding) was 98.7% (inactive).

Consider `CN1CCN2c3ccccc3Cc3ccccc3C2C1` (configuration not stated), for which the percent of DMSO control GFP in assay [1] is 90.2% (inactive). In addition, the GFP response vs DMSO in assay [2] was 146% (active); in assay [4] it was 94.6% (inactive); in [6] it was 99.3% (inactive); in assay [6] (setting [21]), 98.4%; in assay [6] (setting [22]), 100%; in [8] it was 100% (inactive). Besides, in [3], the percent response of DMSO control was 118% (inactive). The GFP response, % of DMSO in assay [5] was 107% (inactive); in assay [9] it was 99.1% (inactive); in assay [9] (setting [21]), 94.8%; in [9] (setting [22]), 101%. Also, the GFP response relative to DMSO in [7] is 95% (inactive); in assay [7] (setting [23]), 97.2%; in assay [7] (setting [24]), 97.2%. The same compound gave a double positive events in assay [10] of 61.8%. The vesicle binding response in assay [10] was 183% (inactive).

Regarding `NC(=O)CSc1c[nH]c2ccccc12`, the RGS16–Galpha-o binding response in [11] was found to be 19.6%. In addition, in [12], the RGS19–Galpha-o binding response was -48.5%. Moreover, the RGS7–Galpha-o binding response in [13] was determined as 25.2%. For the same compound, the RGS8–Galpha-o binding response in [14] came out at 27.5%. Further, the inhibition in assay [15] was -1.7% (inactive). Also, the binding response (% of control) in assay [16] is 104% (inactive); in assay [19], 106% (inactive). Further, the response (percent of control binding) was 102% (inactive) in [17] and 103% (inactive) in [20]. The response (% of control binding) in assay [18] was 110% (inactive).

For the compound `CC(=O)OCC(=O)[C@@]1(O)CC[C@H]2[C@@H]3CCC4=CC(=O)CC[C@]4(C)[C@H]3[C@@H](O)C[C@@]21C`, the percent of DMSO control GFP in [1] is 101% (inactive). Moreover, the GFP response vs DMSO in assay [2] is 104% (inactive); in assay [4], 97.3% (inactive); in [6] it was 95.8% (inactive); in [6] (setting [21]) it was 97.1%; in assay [6] (setting [22]) it was 97.7%; in assay [8], 100% (inactive). Also, in assay [3], the percent response of DMSO control is 96.6% (inactive). Also, the GFP response, % of DMSO was 103% (inactive) in assay [5], 99.7% (inactive) in [9], 101% in assay [9] (setting [21]) and 98.5% in [9] (setting [22]). Besides, the GFP response relative to DMSO in assay [7] is 96.7% (inactive); in [7] (setting [23]) it was 99.2%; in assay [7] (setting [24]) it was 95.1%. The compound also came in with a double positive events in [10] of 62.5%. Further, the vesicle binding response in [10] was 4910% (inactive).

`C=CCNc1nc(N)c(C(=C(C#N)C#N)c2ccccc2)s1`: the inhibition in assay [15] was 0.8% (inactive). The figures for the binding response (% of control) in assay [16] and in assay [19] were 98.2% (inactive) and 95.9% (inactive), respectively. For the same compound, the figures for the response (percent of control binding) in [17] and in [20] were 87.1% (inactive) and 113% (inactive), respectively. In addition, the response (% of control binding) in assay [18] is 99% (inactive).

The values above are taken from PubChem BioAssay.
